The results in this text go back to PubChem BioAssay (NCATS).

Where “and” joins values, the source holds several entries; their conditions need not be identical. Identical values can stand only once. Results filed as inconclusive are left out. Calls of active or inactive are those of the source. The call rests on the fitted dose curve; in most records, active means well fitted cell-killing curve with a large enough effect; inconclusive means small, poorly fitted or top-dose-only effect; inactive means flat fitted curve, though single readings scatter.
Potency means the concentration at half of the fitted maximal effect.

The first assay is described as follows: Cellular viability qHTS for adrenocortical cancer (ACC) cell line SW-13 (AID 1963989). Further: nearly all actives have a fitted effect of over 65% in size.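 On activity (max response): cells grown in serum-free medium with ITS supplement; on the % scale 0 is the no-effect control and ±100 the full control effect.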 The following applies: SW-13 ACC cells viability, CellTiter-Glo, 48 h; activity (max response): active compounds read low. An outline of the steps: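 IC50 and maximal-response values come from four-parameter logistic fits of titration data. SW-13 cells in serum-free medium received compounds (up to 46 uM final) for 48 h before CellTiter-Glo luminescence.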
Turning to `CC(=O)OC[C@H]1O[C@@H]([S-])[C@H](OC(C)=O)[C@@H](OC(C)=O)[C@@H]1OC(C)=O.CC[PH+](CC)CC.[Au]`, the Potency was 0.708 µM (active). Regarding `COc1ccc(C(=O)N2CCCC2=O)cc1`, the activity (max response) was -6.45% (inactive) and 13% (inactive). With `Cc1ccc2c(c1)C1CN(C)CCC1N2` (stereo not drawn), the activity (max response) was -4.86% (inactive). Turning to `O=C(NC(O)C(Cl)(Cl)Cl)NC(O)C(Cl)(Cl)Cl` (stereo not drawn), the activity (max response) is 11.7% (inactive).

For the molecule `COc1cc(C)[nH]c(=O)c1CNC(=O)c1c(C)n([C@H](C)C2CCOCC2)c2ccccc12`, the activity (max response) was 8.24% (inactive). Still for that read-out and setting: the result for `CCC(=O)O[C@@H]1C=C2CCC3C(CCC4(C)C3CC[C@@H]4OC(=O)CC)C2CC1` (stereo partly drawn) reads 1.7% (inactive). Turning to `CC(C)[C@]12O[C@H]1[C@@H]1O[C@]13[C@]1(O[C@H]1C[C@H]1C4=C(CC[C@@]13C)C(=O)OC4)[C@@H]2O`, the Potency was 0.251 µM (active). Consider `CC[N+](CC)(CC)CC`, for which the activity (max response) is 9.95% (inactive). Same read-out and setting: next, `COP(=S)(OC)Oc1ccc(SC)c(C)c1`: 5.91% (inactive).

For the molecule `ClC1=C(Cl)C2(Cl)C(CBr)CC1(Cl)C2(Cl)Cl` (stereo not drawn), the activity (max response) is -7.86% (inactive). Same read-out and setting: next, `COP(=O)(OC)C(O)C(Cl)(Cl)Cl` (stereo not drawn): 6.64% (inactive). With `CCC(=O)OC1(c2ccccc2)CCN(C)CC1`, the activity (max response) is -11.5% (inactive).

Regarding `C[N+]1(CCF)[C@@H]2CC[C@H]1CC(OC(=O)C(O)(c1ccccc1)c1ccccc1)C2` (stereo partly drawn), the activity (max response) is 9.46% (inactive). Same read-out and setting: next, `CN1[C@H]2CC(O)C[C@H]1[C@H]1O[C@H]12` (stereo partly drawn): 10.2% (inactive); `COc1cc2c(cc1F)C(c1ccccc1Cl)=Nc1c(n[nH]c1C)N2`: -18.7% (inactive). On to `Oc1ccc(Cl)cc1Cc1ccccc1`, for which the Potency was 35.5 µM (active). With `COc1cc(CC(C)N)cc(OC)c1OC` (stereo not drawn), the activity (max response) was -27.2% (inactive). For `N[C@@H](Cc1ccc(Oc2cc(I)c(O)c(I)c2)c(I)c1)C(=O)O`, the activity (max response) is 2.16% (inactive). In the case of `Cc1cccc(C)c1NC1=NCCCS1`, the activity (max response) is -0.0852% (inactive). `C=C(C)[C@@H]1CCC(C)=C[C@H]1c1c(O)cc(CCCCC)cc1O`: the Potency was 31.6 µM (active).

On to `Nc1ccc(Cl)cc1`, for which the activity (max response) is 5.53% (inactive). On the same count and under the same terms, next, `COc1cc(C[C@@H](C)N)c(OC)cc1C`: -18.7% (inactive).

As for `CCCCCCCCCCCC[N+](C)(C)CCOc1ccccc1`, the Potency is 5.17 µM (active).

In the case of `CCN(CC)CCOC(=O)C(C)(c1ccccc1)c1ccccc1`, the activity (max response) was -13.3% (inactive). Still for that read-out and setting: the result for `CC(C)=CC1C(C(=O)OCN2C(=O)C3=C(CCCC3)C2=O)C1(C)C` (stereo not drawn) reads -13.2% (inactive).

For the molecule `CC1(C)CC(O)CC(C)(C)N1O`, the activity (max response) is -2.2% (inactive). In the case of `CN(C)c1cc2c(cc1Sc1nc3c(N)nccc3n1CCNCC(C)(C)C)OCO2`, the Potency is 1.41 µM (active).

In the case of `CC(C)(O)/C=C\C(=O)[C@](C)(O)[C@H]1[C@H](O)C[C@]2(C)[C@@H]3CC=C4[C@@H](C=C(O)C(=O)C4(C)C)[C@]3(C)C(=O)C[C@@]12C`, the Potency is 0.562 µM (active).

The next assay is described as follows: Cellular viability qHTS for adrenocortical cancer (ACC) cell line NCI-H295R (AID 1963990). Further: nearly all actives have a fitted effect of over 60% in size. The following applies: CellTiter-Glo ATP luminescence, 48 h; series mostly up to 46.1 µM. The method, boiled down:
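Adrenocortical carcinoma cells, suspended at 300 000 cells/mL in serum-free DMEM plus ITS, rested overnight before pin transfer of compound. After two days' incubation, ATP-dependent luminescence was recorded and curve-fitted.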
In general terms: In qHTS, concentration-response curves come from the screen itself.
Turning to `CCN(Cc1ccc(Cl)nc1)/C(=C/[N+](=O)[O-])NC`, the Potency entry was “inactive”.

As to `CN1CCC(O)(c2ccc(F)cc2)C(C(=O)c2ccc(F)cc2)C1` (stereo not drawn), the Potency entry was “inactive”.

Regarding `C[C@@H]1CC[C@@]2(OC1)O[C@H]1C[C@H]3[C@@H]4CC=C5C[C@@H](O[C@@H]6O[C@H](CO)[C@@H](O[C@@H]7O[C@@H](C)[C@H](O)[C@@H](O)[C@H]7O)[C@H](O)[C@H]6O[C@@H]6O[C@@H](C)[C@H](O)[C@@H](O)[C@H]6O)CC[C@]5(C)[C@H]4CC[C@]3(C)[C@H]1[C@@H]2C`, the Potency is 2.24 µM (active).

For the molecule `CO/C1=C/C(C)=C\[C@@H](C)[C@@H](O)[C@@H](C)C/C(C)=C\C=C/[C@H](OC)[C@@H]([C@@H](C)[C@@H](O)[C@H](C)[C@@]2(O)C[C@@H](O)[C@H](C)[C@@H](C(C)C)O2)OC1=O`, the Potency was 0.0435 µM (active). With `Clc1cccc(N2CCNCC2)c1`, the Potency result is “inactive”.

Regarding `CCNc1nc(Cl)nc(NCC)n1`, the Potency entry was “inactive”. With `Cc1[nH]ncc1-c1cc2nc([C@@H]3CC4CCN3CC4)[nH]c(=O)c2s1`, the Potency was 28.2 µM (active). On the same count and under the same terms, the result for `CN1C(=O)NC(=O)C(C)(C2=CCCCC2)C1=O` (stereo not drawn) reads “inactive”. Still for that read-out and setting: next, `O=C(N/N=C/c1ccc([N+](=O)[O-])o1)c1cc([N+](=O)[O-])cc([N+](=O)[O-])c1O`: “inactive”; `C[C@@H](C1CC[C@@]2(O)C3=CC(=O)[C@@H]4C[C@@H](O)[C@@H](O)C[C@]4(C)[C@H]3CC[C@]12C)[C@H](O)CCC(C)(C)O` (stereo partly drawn): “inactive”; `CC(=O)OC[C@H]1O[C@@H]([S-])[C@H](OC(C)=O)[C@@H](OC(C)=O)[C@@H]1OC(C)=O.CC[PH+](CC)CC.[Au]`: 0.631 µM (active).

As for `COc1ccc(C(=O)N2CCCC2=O)cc1`, the Potency entry is “inactive”. The same measure, in the same setting: the result for `Cc1ccc2c(c1)C1CN(C)CCC1N2` (stereo not drawn) reads “inactive”. Still for that read-out and setting: next, `O=C(NC(O)C(Cl)(Cl)Cl)NC(O)C(Cl)(Cl)Cl` (stereo not drawn): “inactive”. On the same count and under the same terms, the result for `COc1cc(C)[nH]c(=O)c1CNC(=O)c1c(C)n([C@H](C)C2CCOCC2)c2ccccc12` reads “inactive”. Regarding `CC(C)[C@]12O[C@H]1[C@@H]1O[C@]13[C@]1(O[C@H]1C[C@H]1C4=C(CC[C@@]13C)C(=O)OC4)[C@@H]2O`, the Potency was 0.316 µM (active).

Regarding `CC[N+](CC)(CC)CC`, the Potency result was “inactive”. The same measure, in the same setting: the result for `COP(=S)(OC)Oc1ccc(SC)c(C)c1` reads “inactive”; that for `ClC1=C(Cl)C2(Cl)C(CBr)CC1(Cl)C2(Cl)Cl` (stereo not drawn), “inactive”; that for `COP(=O)(OC)C(O)C(Cl)(Cl)Cl` (stereo not drawn), “inactive”. Same read-out and setting: next, `CCC(=O)OC1(c2ccccc2)CCN(C)CC1`: “inactive”; `C[N+]1(CCF)[C@@H]2CC[C@H]1CC(OC(=O)C(O)(c1ccccc1)c1ccccc1)C2` (stereo partly drawn): “inactive”. Same read-out and setting: the result for `CN1[C@H]2CC(O)C[C@H]1[C@H]1O[C@H]12` (stereo partly drawn) reads “inactive”. `COc1cc2c(cc1F)C(c1ccccc1Cl)=Nc1c(n[nH]c1C)N2`: the Potency entry is “inactive”. As for `Oc1ccc(Cl)cc1Cc1ccccc1`, the Potency is 12.6 µM (active) and 23.1 µM (active). On to `COc1cc(CC(C)N)cc(OC)c1OC` (stereo not drawn), for which the Potency entry is “inactive”. The same measure, in the same setting: the result for `Cc1cccc(C)c1NC1=NCCCS1` reads “inactive”; that for `Nc1ccc(Cl)cc1`, “inactive”.

Consider `COc1cc(C[C@@H](C)N)c(OC)cc1C`, for which the Potency result was “inactive”. Still for that read-out and setting: next, `CCCCCCCCCCCC[N+](C)(C)CCOc1ccccc1`: 23.1 µM (active); `CCN(CC)CCOC(=O)C(C)(c1ccccc1)c1ccccc1`: “inactive”; `CC(C)=CC1C(C(=O)OCN2C(=O)C3=C(CCCC3)C2=O)C1(C)C` (stereo not drawn): “inactive”.

As for `CC1(C)CC(O)CC(C)(C)N1O`, the Potency entry is “inactive”. On the same count and under the same terms, the result for `CN(C)c1cc2c(cc1Sc1nc3c(N)nccc3n1CCNCC(C)(C)C)OCO2` reads 2.24 µM (active); that for `CC(C)(O)/C=C\C(=O)[C@](C)(O)[C@H]1[C@H](O)C[C@]2(C)[C@@H]3CC=C4[C@@H](C=C(O)C(=O)C4(C)C)[C@]3(C)C(=O)C[C@@]12C`, 1.26 µM (active).
